# Data from the supplement of paper PMC11732987, “Enantioselective OTUD7B fragment discovery through chemoproteomics screening and high-throughput optimisation” (Communications Chemistry, 2025).
# Unmarked numbers belong to inactive results.
# Target: T1, ALG13 (UniProt Q9NP73)
# T1 sequence (whole entry): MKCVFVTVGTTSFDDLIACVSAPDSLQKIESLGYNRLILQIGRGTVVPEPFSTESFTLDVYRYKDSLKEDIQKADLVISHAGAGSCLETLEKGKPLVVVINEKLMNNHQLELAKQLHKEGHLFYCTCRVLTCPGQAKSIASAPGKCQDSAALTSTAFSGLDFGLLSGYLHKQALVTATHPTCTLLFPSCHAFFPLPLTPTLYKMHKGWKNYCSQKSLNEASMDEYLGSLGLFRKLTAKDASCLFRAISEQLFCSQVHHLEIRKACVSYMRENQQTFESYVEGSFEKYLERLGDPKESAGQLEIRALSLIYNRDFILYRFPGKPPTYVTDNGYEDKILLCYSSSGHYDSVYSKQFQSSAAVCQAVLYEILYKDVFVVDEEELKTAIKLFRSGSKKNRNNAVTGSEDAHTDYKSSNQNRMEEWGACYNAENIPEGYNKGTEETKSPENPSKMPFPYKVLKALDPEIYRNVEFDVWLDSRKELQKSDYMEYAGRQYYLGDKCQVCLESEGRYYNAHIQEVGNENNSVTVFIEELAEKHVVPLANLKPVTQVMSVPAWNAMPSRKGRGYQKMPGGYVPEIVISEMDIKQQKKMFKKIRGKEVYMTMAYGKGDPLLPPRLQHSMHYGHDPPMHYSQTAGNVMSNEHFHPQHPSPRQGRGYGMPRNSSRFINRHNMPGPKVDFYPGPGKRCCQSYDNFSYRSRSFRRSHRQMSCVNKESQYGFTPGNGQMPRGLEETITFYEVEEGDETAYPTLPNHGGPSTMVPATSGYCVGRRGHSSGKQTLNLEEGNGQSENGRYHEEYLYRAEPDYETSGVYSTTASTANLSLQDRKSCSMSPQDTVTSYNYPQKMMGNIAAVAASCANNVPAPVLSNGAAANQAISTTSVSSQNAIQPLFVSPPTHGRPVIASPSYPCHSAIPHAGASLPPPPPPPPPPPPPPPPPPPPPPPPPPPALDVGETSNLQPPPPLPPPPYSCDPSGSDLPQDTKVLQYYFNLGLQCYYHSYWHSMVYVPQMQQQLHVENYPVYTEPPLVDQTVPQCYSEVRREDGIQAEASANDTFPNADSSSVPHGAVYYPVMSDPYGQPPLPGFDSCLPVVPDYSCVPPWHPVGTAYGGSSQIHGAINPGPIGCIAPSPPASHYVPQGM
# Assay: log2 ratio of Biotin-Ahx-Ub-VS probe labelling (fragment/DMSO); higher = less target engagement (more negative = stronger competition), active = hit call of the paper (q ≤ 0.05, log2 ratio ≤ -1)
# Settings: compound concentration: 200 uM; treatment time: 3 h
# Outline: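 HEK293T lysate (495 µg per sample, in Tris/CHAPS/IGEPAL buffer with protease inhibitors) was treated in triplicate with fragment at 200 µM or with DMSO for 3 h. It was then treated with Biotin-Ahx-Ub-VS (0.5 µM final) for 1 h. Labelled DUBs were NeutrAvidin-enriched, digested with LysC and trypsin, and run by diaPASEF LC-MS/MS. Spectronaut label-free quantities were global-median-normalised. Values are average log2 ratios fragment/DMSO by unpaired t-test, using proteins with ≥2 unique peptides.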
row,Compound,log2 ratio of Biotin-Ahx-Ub-VS probe labelling
1,CC(NC(=O)CCl)c1csc(-c2ccccc2)n1.Cl (stereo not given),0.0117
2,CCN(C(=O)CCl)C1CCCCC1,0.0472
3,CN(C)C(=O)c1ccc(NC(=O)CCl)cc1,-0.115
4,NC(=O)C1CCCN(C(=O)CCl)C1 (stereo not given),0.0966
5,Cc1cccc(N(CCC#N)C(=O)CCl)c1C,-0.29
6,CC(NC(=O)CCl)c1cc2n(n1)CCCC2.Cl (stereo not given),0.164
7,O=C(CCl)NCc1cccc(N2CCCC2=O)c1,-0.0431
8,N#Cc1ccccc1N1CCN(C(=O)CCl)CC1,-0.383
9,Cl.Cn1nc2c(c1CNC(=O)CCl)CCCC2,-0.455
10,Cc1ccc(C(=O)NCCNC(=O)CCl)cc1,-0.0475
11,Cc1nc(-c2cccc(NC(=O)CCl)c2)cs1,0.3
12,Cl.O=C(CCl)N1CCc2ncncc2C1,-0.17
13,CC(NC(=O)CCl)c1cccc2ccccc12 (stereo not given),0.0911
14,Cc1ccc(N(C(=O)CCl)C2C=CS(=O)(=O)C2)cc1 (stereo not given),-0.425
15,Cc1cccnc1NC(=O)C1CCN(C(=O)CCl)CC1.Cl,0.0719
16,O=C(CCl)N(C1=CCCCC1)C1CC1,0.101
17,O=C(CCl)N1CCN(C(=O)Nc2ccccc2)CC1,0.164
18,CC(NC(=O)CCl)c1noc(Cc2ccccc2)n1 (stereo not given),0.107
19,Cc1cccn2cc(CCNC(=O)CCl)nc12.Cl,0.103
20,Cl.O=C(CCl)NC1(c2ncccn2)CCC1,0.0863
